Results published in PubChem BioAssay (NCI).
Compounds without any hit were thinned out: in the full panel of roughly 79,000, 15% have a hit. Rule as the data show it: active = growth inhibition above about 70%; inactive = the rest.

What was measured:
[1] = NCI Yeast Anticancer Drug Screen. Data for the rad50 strain (AID 155);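 also: 0% = growth of vehicle-only cultures of the same strain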; conditions: S. cerevisiae rad50 strain growth inhibition; at 50.0 µM; hits give high values
Summary of the method: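 A DNA repair-deficient yeast mutant serves as the test organism; compound-induced growth inhibition is calculated against vehicle-treated cells.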

[2] = NCI Yeast Anticancer Drug Screen. Data for the mec2-1 strain (AID 157); conditions: S. cerevisiae mec2-1 strain, at 50.0 µM, hits give high values
Summary of the method: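 Growth inhibition is read against vehicle-treated controls after compound exposure of the mec2-1 yeast strain, which is defective in DNA damage repair or cell cycle control.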

[3] = NCI Yeast Anticancer Drug Screen. Data for the sgs1 mgt1 strain (AID 161);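 also: 0% = growth of cultures given vehicle only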; conditions: S. cerevisiae sgs1 mgt1 strain, at 50.0 µM, hits give high values
Summary of the method: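 Growth of a repair-deficient yeast mutant was monitored after compound treatment and expressed as inhibition relative to vehicle-treated cultures.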

[4] = NCI Yeast Anticancer Drug Screen. Data for the cln2 rad14 strain (AID 165);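 also: 0% = growth equal to vehicle treated cultures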; conditions: S. cerevisiae cln2 rad14 strain, at 50.0 µM, hits give high values
Summary of the method: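 Growth inhibition, relative to vehicle-treated controls, is the read-out. The test organism is a yeast strain with defined genetic alterations, cln2 rad14.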

[5] = NCI Yeast Anticancer Drug Screen. Data for the bub3 strain (AID 167); conditions: S. cerevisiae bub3 mutant strain, at 50.0 µM, hits give high values
Summary of the method: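 Inhibition values come from growth of compound-treated mutant yeast normalised to vehicle-treated controls.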

[6] = NCI Yeast Anticancer Drug Screen. Data for the mlh1 rad18 strain (AID 175); conditions: S. cerevisiae mlh1 rad18 strain growth inhibition; at 50.0 µM; hits give high values
Summary of the method: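 Cells of a genetically altered yeast strain, deficient in DNA damage repair, were treated with compound. Their growth was then compared with that of vehicle-treated cultures to give inhibition.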

Measured: growth inhibition

CCN(CC)CCC(=O)N1C/C(=C/c2ccccc2)C(=O)/C(=C\c2ccccc2)C1
inactive: [1] 47.4% | [2] 37.9% | [3] 12.8% | [4] 30.6% | [5] 13.2% | [6] 2.7%

CC(=O)Nc1ccc2c(c1)Cc1ccc(S(C)(=O)=O)cc1-2
inactive: [1] 23.9% | [2] -7.15% | [3] 10.9% | [4] 6.9% | [5] 0.65% | [6] 44.1%

c1ccc(COC2COC(c3ccccc3)OC2)cc1 (stereo unspecified)
inactive: [1] 5.95% | [2] -35% | [3] 0.7% | [4] 16.9% | [5] 7.45% | [6] 3.15%

COc1ccc2c(c1O)C1(CCN(C)C)CC(=O)CCC1C=C2 (stereo unspecified)
inactive: [1] 13.2% | [2] -11.5% | [3] 9.55% | [4] 6.2% | [5] 25.5% | [6] 12.4%

Cc1ccc(S(=O)(=O)N/N=C(\C(=O)Nc2cccc([N+](=O)[O-])c2)c2nc3ccc([N+](=O)[O-])cc3[nH]c2=O)cc1
inactive: [1] -3% | [2] -6% | [3] 3.65% | [4] 7.4% | [5] -3.1% | [6] 2.2%

CC(C)NC(=O)OCCN=C1c2ccccc2C(Br)C(Br)c2ccccc21 (stereo unspecified)
inactive: [1] 3.25% | [2] -5.1% | [3] 2.05% | [4] 1.1% | [5] 4.9% | [6] 8.6%

CNC(=O)c1cccc([N+](=O)[O-])c1
inactive: [1] 32.1% | [2] 19.8% | [3] 21.7% | [4] -31.2% | [5] 7.25% | [6] 30.2%

CC1CC(c2ccccc2)=Nc2ccccc2S1 (stereo unspecified)
inactive: [1] 18.2% | [2] 12.9% | [3] 16.2% | [4] 19.5% | [5] 6.5% | [6] -9.4%

Cc1cc(N(C)C)c([N+](=O)[O-])cc1C=O
inactive: [1] 5.9% | [2] 13.8% | [3] -13.3% | [4] -22.4% | [5] -24.9% | [6] -5.8%

CC12CC3CC(O)(C1)CC(O)(C3)C2
inactive: [1] 7.25% | [2] -11.1% | [3] -1.45% | [4] 22.2% | [5] -8.3% | [6] 4.15%

CCOC(=O)/C(C#N)=C/c1ccccc1OC
inactive: [1] 35.6% | [2] 38.9% | [3] 31.9% | [4] 10.5% | [5] 47.5% | [6] 47.5%

CCCCCC1=CC(=O)C=C(OC)C12C(=O)Oc1cc(O)c(C(=O)O)c(CCCCC)c12 (stereo unspecified)
inactive: [1] 32.4% | [2] 37% | [3] 28.2% | [4] 48.4% | [5] 18.6% | [6] 33.8%

Cc1cc(OCC(=O)O)c(Cl)cc1Cl
inactive: [1] -13.4% | [2] -9.7% | [3] -50.5% | [4] -22.9% | [5] -17.9% | [6] -11.7%

CCOC(=O)c1sc(N)nc1C
inactive: [1] -17.8% | [2] -12.2% | [3] -17.2% | [4] -21.9% | [5] -11.5% | [6] 0.35%

O=C(O)c1cc(C2CC2)nc2ccccc12
inactive: [1] -1% | [2] 1.6% | [3] 0.55% | [4] -0.95% | [5] -14.6% | [6] 24.6%

CCC(=O)Nc1cccc([N+](=O)[O-])c1OC
inactive: [1] -5.35% | [2] 23.4% | [3] -7.45% | [4] -52.2% | [5] 9.15% | [6] -15.2%

CC(=O)Oc1cc(C)c(OC(C)=O)cc1C
inactive: [1] -11.3% | [2] -14.3% | [3] 3.1% | [4] -1.85% | [5] 16.9% | [6] 14.3%

CCS(=O)(=O)CC(C)O (stereo unspecified)
inactive: [1] 13.7% | [2] -11.3% | [3] -4.2% | [4] 10.1% | [5] 11% | [6] -7.95%

CN1CCC(n2[nH]c(-c3ccccc3)c(Cc3ccccc3)c2=O)CC1
inactive: [1] 3.3% | [2] -40.6% | [3] -13.3% | [4] 10.6% | [5] -15.1% | [6] 5.7%

C[C@@H]1CCC[C@H]1C(N)C(=O)O (stereo partly specified)
inactive: [1] -18% | [2] 2% | [3] -3.85% | [4] -25.1% | [5] -18.1% | [6] -12.9%

COC(=O)C(=O)C(C(=O)C(=O)Nc1ccccc1C(N)=O)c1nc2ccc(C(=O)c3ccccc3)cc2[nH]c1=O (stereo unspecified)
inactive: [1] -3.9% | [2] 20% | [3] -7.4% | [4] -17.1% | [5] -6.1% | [6] 9.5%
